The list is not random: actives were taken first. Their share in the collection is about 2.9%.
ADAM10 inh: ADAM10 inhibition, QFRET primary screen; inhibition, % at 7 µM; recombinant ADAM10, EDANS/DABCYL FRET peptide cleavage, 3 h; 0.62% of 370,000 active; O14672;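 active means inhibition above a per-campaign cutoff equal to the mean of compounds falling between control-based bounds plus 3 SD, cut at about 20% in these data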;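 further: 0% = DMSO wells while the 100% control is not disclosed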
PLCg1 inh: inhibitors of human phospholipase C gamma1; P19174; purified PLC-gamma1, fluorogenic substrate, fluorescence; inhibition, % at 12.2 µM; 0.84% of 370,000 active; AID 720700
KLK7 zymogen act: proKLK7 (human) activation, primary screen | P49862 | purified proKLK7, EDANS-DABCYL substrate fluorescence; 100% is mature enzyme control, 0% vehicle | activation, % at 7 µM | 0.9% of 370,000 active;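 active means activation above the mean of all tested compounds plus 3 SD, computed per campaign excluding outliers beyond control limits, cut at about 13% in these data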
PLCb3 inh: PLC-beta3 (human) inhibition, primary screen. Q01970. Purified PLC-beta3, fluorogenic substrate, fluorescence. inhibition, % at 12.2 µM. 0.18% of 370,000 active. AID 720704; in the data active means inhibition above about 11%;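 further: 0% = median of compound wells on plate and 100% = full blocker control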
ADAM17 inh: inhibitors of human ADAM17; recombinant ADAM17, EDANS/DABCYL FRET peptide cleavage; P78536; inhibition, % at 6.95 µM; AID 720648; 0.83% of 370,000 active;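 active means inhibition above the mean of compounds lying between control limits plus 3 SD, set per campaign, cut at about 8.5% in these data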;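 further: 0% = DMSO-only wells as the low control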
Target sequence (P78536 215-824 limits assumed): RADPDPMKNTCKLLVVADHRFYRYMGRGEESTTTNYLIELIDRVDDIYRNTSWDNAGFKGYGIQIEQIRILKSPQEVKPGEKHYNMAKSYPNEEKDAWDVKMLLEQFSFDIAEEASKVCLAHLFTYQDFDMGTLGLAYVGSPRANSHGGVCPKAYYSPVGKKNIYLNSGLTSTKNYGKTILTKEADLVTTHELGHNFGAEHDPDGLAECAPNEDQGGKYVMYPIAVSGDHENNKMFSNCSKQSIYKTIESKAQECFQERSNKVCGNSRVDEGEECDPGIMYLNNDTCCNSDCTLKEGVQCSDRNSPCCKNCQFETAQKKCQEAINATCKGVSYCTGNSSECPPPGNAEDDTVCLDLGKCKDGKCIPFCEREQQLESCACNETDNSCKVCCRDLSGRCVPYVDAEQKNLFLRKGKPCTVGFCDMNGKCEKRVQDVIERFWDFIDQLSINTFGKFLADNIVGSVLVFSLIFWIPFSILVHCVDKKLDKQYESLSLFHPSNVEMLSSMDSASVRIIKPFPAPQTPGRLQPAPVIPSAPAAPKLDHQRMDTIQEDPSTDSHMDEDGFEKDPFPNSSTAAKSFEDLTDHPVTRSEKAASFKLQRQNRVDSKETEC
PLCg1 ctr: inhibits human PLC-gamma1 in PLC-beta3 counter-screen; purified PLC-gamma1, fluorogenic substrate, fluorescence; shares compounds with PLCg1 inh; 3.1% of 3,300 active; inhibition, % at 12.3 µM
PLCbeta3 conf: human PLC-beta3 inhibition, confirmation | shares compounds with PLCg1 inh | inhibition, % at 12.3 µM | purified PLC-beta3, fluorogenic substrate fluorescence | 1% of 3,300 active; in the data active means inhibition above about 11%
* hit, by the source's call; · = not tested or not shown. Unless noted, no stated cut-off is given here; in the data, active means inhibition above about 9.5%; inactive means the rest.

SMILES	ADAM10 inh	PLCg1 inh	KLK7 zymogen act	PLCb3 inh	ADAM17 inh	PLCg1 ctr	PLCbeta3 conf
Cc1cc(N2CCOCC2)n2cc(-c3ccc(F)cc3)nc2n1	-172.2	-50.6	3.9	-80.5	-64.0	·	·
O=C(c1ccccc1)c1ccc(OCC(O)CNCc2ccc(Cl)cc2)cc1 (stereo unspecified)	16.1	11.6*	0.8	3.1	2.3	-2.2	-1.1
CC(C)(C)OC(=O)C[C@@H]1C/C=C\C[C@H](CC(=O)N(CCO)Cc2ccccc2)C(=O)NCCOC1=O	2.7	6.1	0.0	16.6*	2.8	-9.4	-5.9
COc1ccc(CNC(=O)COc2cc3c(c4oc(=O)cc(C)c24)CCC(C)(C)O3)cc1	-487.2	-119.7	-21.9	-159.2	-129.2	·	·
CCn1cc(C(=O)OCc2ccccc2)c(=O)c2ccc(C)nc21	3.7	-2.0	0.0	0.9	-4.7	·	·
COC(=O)c1scc(C)c1-n1ccc(C(=O)C(=O)N(C)C)c1	9.6	6.9	-0.1	12.7*	5.5	-3.6	-1.4
COc1ccccc1N1CCN(c2ccc3c(c2)S(=O)(=O)c2cccc(C(=O)NCC4CC4)c2C3=O)CC1	-5.2	-1.4	-0.2	-1.0	-2.8	·	·
CN(C)CCN(Cc1ccc(Cl)cc1)c1ccccn1	2.4	5.9	1.1	2.3	6.8	·	·
O=C(c1c(F)cccc1F)N1CCN(c2ccccc2F)CC1	9.0	4.7	0.6	16.4*	7.7	-3.4	-1.2
COc1ccc(C(=O)Nc2cccc(C(C)=O)c2)cc1OC	0.2	-0.3	0.1	1.2	-1.4	·	·
O=C(Cc1cccc2ccccc12)Nc1ccccc1C(=O)O	-13.8	-5.8	0.1	-18.3	-3.8	·	·
Cc1ccc(C(=O)Oc2cccc(NC(=O)c3ccco3)c2)cc1S(=O)(=O)N1CCC(C)CC1	12.8	-2.7	-0.3	-2.9	7.2	·	·
O=[N+]([O-])c1ccc2[nH]cc(S(=O)(=O)N3CCN(c4cccc(Cl)c4)CC3)c2c1	9.6	10.2*	-0.3	1.4	-0.3	14.1*	10.4
CCOC(=O)C1CCCN(c2cc(C)nc3cc(-c4ccc(F)cc4)nn23)C1 (stereo unspecified)	-7.2	-38.1	-2.1	-50.5	-5.5	·	·
CC(C)CC(=O)OCc1cn(-c2ccccc2)nn1	11.7	14.9*	0.0	5.5	5.5	-3.8	-0.7
Cc1c(NC(=O)C2CCCN2S(=O)(=O)c2ccccc2)c(=O)n(-c2ccccc2)n1C (stereo unspecified)	8.2	4.7	0.2	13.5*	7.3	3.9	-5.2
CC1(NC(=O)Cc2c(F)cccc2Cl)CCS(=O)(=O)C1 (stereo unspecified)	4.1	13.0*	0.1	-2.1	8.6	-1.8	-7.3
CCC(=O)Nc1ccc(C(=O)NNC(=O)COc2cc(C)ccc2C)cc1	5.7	6.6	0.7	12.0*	2.2	-4.5	-4.6
Cc1ccc(C(=O)Nc2ccncc2)c(Cl)c1	-0.2	-2.4	0.0	2.5	-1.1	·	·
CCCCOc1ccc(C(=O)NC2CCCCN(Cc3cccc(C(F)(F)F)c3)C2=O)cc1 (stereo unspecified)	5.0	10.2*	-0.3	5.6	1.2	3.5	1.6
NC(=O)c1ccc(NC(=O)CN2C(=O)NC(c3ccccc3)(c3ccccc3)C2=O)cc1	15.2	10.5*	1.0	-5.0	2.9	-3.0	-1.6
CC(C)C(=O)Nc1nnc(CCc2nnc(NC(=O)C(C)C)s2)s1	-6.3	2.1	-0.5	-0.2	-0.4	·	·
Cc1[nH]c(C)c(S(=O)(=O)N2CCN(c3ccccc3F)CC2)c1C(=O)N1CCCC1	-5.4	1.1	-0.3	-9.3	-6.6	·	·
NC(=O)NC(=O)COC(=O)CCSc1ccccc1	-5.7	8.2	-0.9	11.0*	2.0	-8.7	-3.9
CCOc1cc(C(=O)N2CCC(CC3CC(c4ccc(Cl)cc4)=NO3)(C(=O)NCC3CCCCC3)CC2)cc(OCC)c1OCC (stereo unspecified)	13.7	3.5	0.8	11.4*	4.0	-0.7	-1.9
SMILES	ADAM10 inh	PLCg1 inh	KLK7 zymogen act	PLCb3 inh	ADAM17 inh	PLCg1 ctr	PLCbeta3 conf
O=c1ccc(C(F)(F)F)cn1Cc1cc(=O)n2ccsc2n1	-4.9	-0.8	0.2	-7.0	-3.8	·	·
C/C(=N\Nc1ccc(F)cc1F)c1ccccc1O	8.4	11.6*	-0.2	1.6	-3.6	-5.8	-5.1
O=C(O)CCCn1cc(NC(=O)COc2ccccc2)cn1	-5.2	11.3*	-0.5	-1.4	5.6	-1.1	2.1
Cc1ccc(Oc2ncnc3sccc23)cc1	-5.8	-1.1	0.5	3.4	-4.0	·	·
COC(=O)c1cn(CC(=O)NCc2ccco2)c2ccccc12	-4.2	13.0*	-0.2	5.5	-3.8	-4.8	-3.3
O=C(NN1C(=O)c2ccccc2NC1c1ccco1)c1ccccc1 (stereo unspecified)	-113.8	-51.0	1.3	-75.2	-45.8	·	·
CN(C)c1ccc(/C(=N\O)C(F)(F)F)cc1	-1.4	-0.7	0.2	4.5	1.3	·	·
CCNc1sc(C(=O)c2cccs2)c(N)c1C#N	5.1	-16.5	0.0	-14.9	-3.6	·	·
CC(C)NC(=O)c1cc2cc([N+](=O)[O-])ccc2s1	9.7	13.9*	0.0	11.9*	7.9	-3.1	3.8
COC(=O)[C@]12C[C@H](CC(=O)NCCC(C)C)C(=O)N(Cc3ccc(Cl)cc3Cl)C1=C[C@H](C1CCCC1)O[C@@H]2C	4.4	10.6*	-0.2	0.8	5.2	3.0	2.5
COc1cc(/C=N/NC(=O)c2cc[n+]([O-])cc2)ccc1O	12.0	16.8*	-0.1	10.3	8.3	2.9	1.8
COc1ccc(S(=O)(=O)N2CCCCC2)cc1NC(=O)CN1CCN(C(C)=O)CC1	-2.2	3.8	0.2	4.8	0.7	·	·
COc1ccc(N2CCN(C(=O)CN(c3ccccc3)S(=O)(=O)c3ccc(OC)cc3)CC2)cc1	0.0	5.2	0.1	3.2	-0.9	·	·
CCN(C(=O)CSc1nnc(NCc2ccccc2)s1)C1CCS(=O)(=O)C1 (stereo unspecified)	8.2	11.5*	0.0	6.2	6.8	-1.2	4.4
CN(C)S(=O)(=O)c1cc(NC(=O)[C@H](Cc2ccccc2)N2C(=O)c3ccccc3C2=O)ccc1Cl	8.4	7.0	0.0	10.8*	2.5	7.4	5.6
COc1ccc(CC(=O)NNC(=O)CSc2nnc(Cc3ccc(OC)cc3)n2-c2ccccc2)cc1	1.1	-2.6	0.2	-0.1	0.4	·	·
COc1ccc(OC)c(NC(=O)COC(=O)C2CCC2)c1	-5.6	-0.4	0.3	-5.5	1.5	·	·
Cc1[nH]n(-c2ccccc2)c(=O)c1CCOC(=O)c1cccc(C(F)(F)F)c1	9.2	10.8*	-0.5	5.5	6.4	-8.2	-4.9
Cc1nc2ccccc2c(=O)n1NC(=O)/C=C/c1ccccc1	0.5	1.6	-0.8	3.5	-1.1	·	·
CC(C)(C)c1ccc(S(=O)(=O)NC(=O)C2(C)CCN2C(=O)Cc2ccccc2Cl)cc1 (stereo unspecified)	-2.4	2.7	-0.2	0.2	-2.8	·	·
CC1CCCCN1Cc1c(O)ccc2c(=O)c(-c3nc4ccccc4s3)coc12 (stereo unspecified)	-5.6	-52.3	0.0	-72.5	-6.5	·	·

Compound activity: PubChem, The Scripps Research Institute Molecular Screening Center
